PubChem BioAssay AID1851 (National Center for Advancing Translational Sciences (NCATS), 2009)
Hit rate of the full screen: of about 16,000 compounds, about 4,000 (25%) were called active. Roughly 26% stayed inconclusive and do not appear here. The call rests on the fitted dose curve; in most records, active means well fitted curve in the direction sought with a large enough effect; inconclusive means small, poorly fitted or top-dose-only effect, or effect the other way; inactive means no such curve, though single readings can be large or run the other way. These entries were drawn from the full list.

These molecules were tested against Cytochrome P450 2C9 (Homo sapiens) (UniProt P11712) (assay: Cytochrome panel assay with activity outcomes). Conditions: recombinant CYP, pro-luciferin dealkylation, luminescence, p450-cyp2c9; series mostly up to 57.1 µM; activity, negative = inhibition: at the top concentration.
On the % scale 0 is the no-effect control and ±100 the full control effect.

Chain of Cytochrome P450 2C9 (Homo sapiens) (P11712 whole entry, looked up): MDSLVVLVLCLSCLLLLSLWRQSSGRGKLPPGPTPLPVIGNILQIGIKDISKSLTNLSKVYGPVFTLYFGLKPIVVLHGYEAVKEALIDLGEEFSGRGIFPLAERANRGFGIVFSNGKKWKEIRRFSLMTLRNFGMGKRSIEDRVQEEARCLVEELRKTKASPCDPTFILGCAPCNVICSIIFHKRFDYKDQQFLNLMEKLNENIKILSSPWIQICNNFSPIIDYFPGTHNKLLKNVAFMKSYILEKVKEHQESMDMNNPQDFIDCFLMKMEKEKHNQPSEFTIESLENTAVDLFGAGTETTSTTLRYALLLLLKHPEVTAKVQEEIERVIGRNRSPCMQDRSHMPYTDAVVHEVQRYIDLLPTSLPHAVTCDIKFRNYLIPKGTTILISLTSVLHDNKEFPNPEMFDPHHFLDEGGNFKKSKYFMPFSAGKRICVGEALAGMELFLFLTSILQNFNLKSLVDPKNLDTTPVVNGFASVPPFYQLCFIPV

AC50, active:
O=C(NCCO[N+](=O)[O-])c1cccnc1 2 µM
Cc1cccc(-c2n[nH]c([N+](=O)[O-])n2)c1 20 µM
Cc1ccc(OCc2ccc(C(=O)Nc3nccs3)o2)cc1C 10 µM
O=C(Nc1ccccc1N1CCOCC1)c1cnccn1 2 µM
COc1ccc(NC(=O)CSc2nc3ccccc3c(=O)n2CCC(=O)N2CCCCC2)cc1 3.98 µM
O=C(CSC1CC(=O)N(CC(c2ccccc2)c2ccccc2)C1=O)Nc1ccc(Cl)cc1 (stereo not given) 3.98 µM
COc1ccc(Oc2ncc3ncc(=O)n(Cc4cccs4)c3n2)cc1 15.8 µM
CCOC(=O)COc1c(OC)cc(Cl)cc1C1Nc2ccccc2C(=O)N1c1ccc(F)cc1 (stereo not given) 0.282 µM
CCOC(=O)c1cnc(SCCc2ccccc2)nc1N 11.2 µM
COc1cccc(Cn2c(=O)c(-c3cccs3)nc3cncnc32)c1 2.51 µM
Cc1nc2cnc(N(C)C)nc2n(CCc2ccccc2)c1=O 12.6 µM
O=C(NCc1nc2ccccc2[nH]1)[C@H]1C[C@@H]1[C@H](NP(=O)(c1ccccc1)c1ccccc1)c1ccccc1 12.6 µM
CCOc1ccc(Cc2nccc3cc(OCC)c(OCC)cc23)cc1OCC 3.98 µM
O=C1C2Sc3[nH]c(=O)sc3C(c3ccccc3)C2C(=O)N1c1ccc(Cl)cc1 (stereo not given) 8.91 µM
COc1cc(C(=O)OC(C)C(=O)Nc2ccc3c(c2)OCO3)ccc1OCc1c(C)noc1C (stereo not given) 11.2 µM
CCCC1(C(=O)OC)C=C2C(=C(c3ccccc3)C(=O)C2C)CN1 (stereo not given) 5.01 µM
Nc1nc(Br)c2c(F)cccc2c1-c1ccc(F)cc1 2.51 µM
Cc1ccc(OCC(O)Cn2c3ccccc3c3ccccc32)cc1 (stereo not given) 4.47 µM
Cc1c(C(=O)NN2CCOCC2)nn(-c2ccc(Cl)cc2Cl)c1-c1ccc(I)cc1 6.31 µM
CCCCCn1c(CN2CCN(c3cc(Cl)ccc3C)CC2)nc2c1c(=O)[nH]c(=O)n2C 3.55 µM
CCn1c(=O)cc(OCC(=O)Nc2cccnc2)c2ccccc21 15.8 µM
COc1ccc(C(=O)c2ccc(OC)c(OC)c2)cc1OC 11.2 µM

activity, negative = inhibition, inactive:
CN1CCc2c(c3c(n2C)CCN(C)[C@H]3c2ccccc2F)[C@@H]1c1ccccc1F 13.7%
O=C(O)c1ccc(NS(=O)(=O)Cc2ccccc2)cc1 -7.98% [at 11.4 µM]
CO[C@@H]1COC(=O)C/C=C\[C@@H](C)COC(=O)[C@H](COCc2ccccc2)NC(=O)C/C=C\[C@H]1C -9.13% [at 11.4 µM]
COCCn1c(=O)c(-c2ccc(F)cc2)nc2cncnc21 -8.81%
CN(C)Cc1ccccc1-c1nccc(N(C)Cc2ccco2)n1 -2.53% [at 2.29 µM]
CN1CCN(c2cc(-c3ccccc3C(F)(F)F)ncn2)CC1 4.29% [at 2.29 µM]
COc1ccc(NC(=O)C2CC(=O)NC3=C2C(=O)CC(C)(C)C3)cc1 (stereo not given) -7.67%
CNc1ncnc2ccc(-c3ccccc3C#N)cc12 -10.6% [at 2.29 µM]
CO[C@@H]1COC(=O)[C@H]2CCCN2C(=O)[C@@H](C)COC(=O)[C@H](COCc2ccccc2)NC(=O)C/C=C\[C@H]1C 10.5% [at 11.4 µM]
CS(=O)(=O)c1ccc(/C=N\NC(N)=S)cc1 -1.25% [at 11.4 µM]
N[C@H](C(=O)O)c1ccc(O)c(C(=O)O)c1 7.54%
O=C(Nc1c2c(nn1-c1ccc(F)cc1)CS(=O)(=O)C2)C12CC3CC(CC(C3)C1)C2 -21.8%
Cn1c(=O)n(C)c2cc([N+](=O)[O-])c(N3CCN(C(=O)c4ccccc4Cl)CC3)cc21 3.49%
O=C(N/N=C/c1cccnc1)c1ccc([N+](=O)[O-])cc1 8.44%
Oc1cc(O)c2c(c1)O[C@H](c1ccc(O)c(O)c1)[C@@H](O)[C@@H]2c1c(O)cc(O)c2c1O[C@@H](c1ccc(O)c(O)c1)[C@H](O)C2 -22.1% [at 11.4 µM]
CCCN(CC1CC1)c1nc(C)nc(Nc2c(Cl)cc(Cl)cc2Cl)c1Cl -24.6%
CN1CCN(c2ncc3nc(-c4ccc(Cl)cc4)c(=O)n(Cc4ccc(F)cc4)c3n2)CC1 -3.9%
Cc1cc(NCCO)c2ccccc2n1 -11.5%
Cc1ccc(NC(=S)N2CCN(C3CCCCC3)CC2)cc1 4.46%
O=C(N/C(=C/c1ccc(Br)cc1)c1nc2ccccc2[nH]1)c1ccco1 -21.8%
COc1cccc(-c2ccc3ncnc(NC4CC4)c3c2)c1 -17.4% [at 2.29 µM]
CO[C@H]1COC(=O)[C@H](C)NC(=O)C/C=C\[C@@H](C)[C@@H](NS(=O)(=O)c2ccc(C)cc2)COC(=O)C/C=C\[C@@H]1C -2.5% [at 11.4 µM]
CC(=O)N1CCC2(CC1)CN(C(c1ccccc1)c1ccccc1)C2 3.24%
O=C(c1cc(C(F)(F)F)cc(C(F)(F)F)c1)N1CCC[C@@]2(CCN(c3ccccn3)C2)C1 -4.83%
CC(C)(Sc1ccc(CCN(CCCCC2CCCCC2)C(=O)NC2CCCCC2)cc1)C(=O)O -9.97%
CC(C)(C)N1C(=O)[C@H]2[C@@H]3[C@H](O)C=CC(=O)[C@H]3CC[C@H]2C1=O 3.18% [at 11.4 µM]
C=CC[N+]1(CC#CCOC(c2ccccc2)c2ccccc2)CCOCC1 -4.98%
COc1ccccc1-c1nc(NCc2cccs2)c2ccccc2n1 7.82% [at 2.29 µM]
Cc1cnc(CNc2ccnc(-c3c(C)noc3C)n2)cn1 19.4% [at 2.29 µM]
Nc1ncnc2c1ncn2[C@H]1O[C@@H](C(=O)O)[C@@H](O)[C@H]1O 20% [at 11.4 µM]
O=[N+]([O-])c1cc(Cl)cc2c1nc(NCCO)c1ccccc12 -0.585% [at 11.4 µM]
CC(=O)NC1(c2ccc(F)cc2)CCN(C(=O)Nc2ccc(F)cc2F)CC1 -28.9%
Cc1ccc(S(=O)(=O)ON=C2CCN(S(=O)(=O)c3ccccc3)CC2)cc1 -4.35%
Nc1nc(-c2cccc([N+](=O)[O-])c2)cc(-c2cc(-c3cccc([N+](=O)[O-])c3)nc(N)n2)n1 20.9% [at 11.4 µM]
CN1CCC(n2[nH]c(-c3ccccc3)c(Cc3ccccc3)c2=O)CC1 0.284% [at 11.4 µM]
CCCCCCCCCn1cc(C(C)=O)c(=O)[nH]c1=O 3.97%
O=S(=O)(O)c1ccc2c(N=Nc3cccc4ccccc34)c(O)c(S(=O)(=O)O)cc2c1 -3.82% [at 11.4 µM]
CC(C)C(O)(C#CCN1CCCC1)c1ccccc1 (stereo not given) -10.7%
